From PubChem
Sampled rows, rich in hits. Any-hit rate of the full collection: about 7.3%.
SMN2 splice enh – increases expression of the SMN2 splice variant. HEK293 SMN2-luciferase splicing reporter, luminescence, 30-36 h. Potency, µM (top dose mostly 46.1 µM), inactives show at the top dose activity change, positive = activation, most hits filed as activators. 2.8% of 210,000 active. AID 1458; further: % of control where 0% means no effect; nearly all actives have a fitted effect of over 55% in size
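HEK293 cells carry an SMN2 […]–luciferase reporter in which exon 7 inclusion puts luciferase in frame. Cells were plated 10-12 h before compound addition, then incubated 30-36 h at 37C. ONE-Glo luminescence was read; sodium butyrate at 4.5 mM final served as control.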
Luc counter – Kinase-Glo luciferase inhibition (counter-screen) | Q27757 | Kinase-Glo luciferase, ATP luminescence, 8 min | Potency, µM (titrated, usually from 38.3 µM), for the others: at the top dose activity change, negative = inhibition, usual class: inhibitors | 0.28% of 200,000 active | AID 1379; further: on the % scale 0 is the no-effect control and ±100 the full control effect; nearly all actives have a fitted effect of over 60% in size
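Substrate mix (final 50 mM imidazole pH 7.2, 50 mM KCl, 7 mM MgCl2, 10 uM ATP, 0.01% Tween 20, 0.05% BSA) plus pin-tool compound, then Kinase-Glo detection mix; 8 min ambient, luminescence read.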
ELG1 genotoxic – inducers of genotoxicity in HEK293T ELG1-luciferase cells | 1.3% of 330,000 active | HEK293T ELG1-luciferase reporter, luminescence, 16 h | AID 504466 | Potency, µM (highest dose often 46 µM), inactives show top-dose activity change, positive = activation, most hits filed as activators; further: % of control where 0% means no effect; nearly all actives have a fitted effect of over 60% in size
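DMSO vehicle served as control against compound-treated ELG1-luciferase HEK293T cells; exposure lasted 16 hr at 37 °C and 5% CO2, followed by ONE-Glo luminescence detection after 30 min.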
FLuc modulator – inhibits or activates purified firefly luciferase, miR-21 counter-screen; P08659; purified FLuc, Km substrates, luminescence inhibition; Potency, µM (titrated, usually from 57.5 µM), for inactives: top-dose activity change, negative = inhibition, actives largely listed as inhibitors; 6.9% of 360,000 active;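 further: plate controls were vehicle for no effect and reference inhibitor for full effect; nearly all actives have a fitted effect of over 55% in size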
Target sequence (P08659 whole entry, looked up): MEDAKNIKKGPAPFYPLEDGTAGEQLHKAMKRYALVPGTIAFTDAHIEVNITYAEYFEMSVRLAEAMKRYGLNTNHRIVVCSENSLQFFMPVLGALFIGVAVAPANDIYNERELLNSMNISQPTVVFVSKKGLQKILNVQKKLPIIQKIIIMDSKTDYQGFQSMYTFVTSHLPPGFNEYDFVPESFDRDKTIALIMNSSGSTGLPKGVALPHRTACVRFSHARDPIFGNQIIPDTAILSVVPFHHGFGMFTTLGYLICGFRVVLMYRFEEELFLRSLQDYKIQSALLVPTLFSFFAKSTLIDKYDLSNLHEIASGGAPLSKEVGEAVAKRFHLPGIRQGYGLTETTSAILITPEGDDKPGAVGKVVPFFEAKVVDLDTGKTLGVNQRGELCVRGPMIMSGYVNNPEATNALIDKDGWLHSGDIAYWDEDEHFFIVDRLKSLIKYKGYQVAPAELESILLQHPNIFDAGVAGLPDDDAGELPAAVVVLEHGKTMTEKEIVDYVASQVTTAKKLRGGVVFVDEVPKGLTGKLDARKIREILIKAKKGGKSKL
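Purified P. pyralis luciferase, 10 nM final, with Km-level 10 uM D-luciferin and 10 uM ATP in 50 mM Tris acetate pH 7.5, 10 mM Mg acetate, 0.01% Tween-20, 0.05% BSA; 6-point qHTS titration about 60 µM downward; luminescence read.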
Rab9 prom act – Rab9 promoter activation; 2.8% of 320,000 active; Potency, µM (top dose mostly 9.22 µM), for the others: at the highest dose activation, negative = inhibition, usual class: activators; Huh7 Rab9 promoter-luciferase reporter, luminescence, 24 h; further: % of control where 0% means no effect; nearly all actives have a fitted effect of over 60% in size
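Rab9 promoter-driven luciferase in stably transfected Huh7 cells; 1500 cells/well rested 2 h, exposed to compound in DMSO for 24 h at 37 °C, 5% CO2. Luminescence read 10 min after adding luciferase reagent at ambient temperature.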
NPC1 promoter act – activates the NPC1 promoter | 2.4% of 320,000 active | AID 485313 | Huh7 NPC1 promoter luciferase reporter, 24 h | Potency, µM (series often up to 9.22 µM), inactives show top-dose activation, actives largely listed as activators; further: % of control where 0% means no effect; nearly all actives have a fitted effect of over 60% in size
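Stable NPC1-promoter luciferase Huh7 line; cpd (DMSO) 24 h, 37 °C, 5% CO2; Amplite luciferase reagent 10 min RT; luminescence readout. qHTS format.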
Active calls of the source: *; u = inconclusive; x = not tested or not shown; [ ] = another dose, or the depositor's remark. The call rests on the fitted dose curve; in most records, active means well fitted curve in the direction sought with a large enough effect; inconclusive means small, poorly fitted or top-dose-only effect, or another doubt; inactive means no such curve, though single readings can be large; an effect the other way counts as inactive or inconclusive. Potency means the concentration at half of the fitted maximal effect.

SMILES | SMN2 splice enh | Luc counter | ELG1 genotoxic | FLuc modulator | Rab9 prom act | NPC1 promoter act
CCOC(=O)CC(=O)CSc1ncnc2c1nnn2-c1ccc(F)cc1 | -8% | 1% | 0% | u | 5% | -1%
OCCC1CN(Cc2cccn2-c2ccccn2)CCN1C1CCCC1 (stereo not given) | x | x | 0% | 7% | 12% | -2%
O=C1CCCc2sc3c(c2N1)CCCCC3 | -7% | -9% | -4% | -19% | 16% | 7%
COCCn1c(C)cc(C2=NNC(=NC3CC3)SC2)c1C | -103% | 7.1µM* | -19% | 0.24µM* | -37% | -42%
CSc1cc(-c2ccccc2)n(Cc2ccc(Cl)cc2Cl)c(=O)c1C#N | -11% | -1% | 3% | 7% | -4% | 0%
O=C(NCCc1ccc(F)cc1)c1cccs1 | 16µM* | -3% | u | 12µM* | 2.5µM* | 2.8µM*
COc1ccc(/C=C/C(=O)NCCCc2ccccc2)cc1 | -16% | -4% | -2% | u | -5% | -3%
N#C/C(=C\c1ccc(N2CCOCC2)cc1)c1ccccc1 | 3.2µM* | -1% | 4.1µM* | u | 1µM* | 2.8µM*
CCOc1ccc(OCC)c(NC(=O)c2ccc(CNc3c(N4CCCC4)c(=O)c3=O)cc2)c1 | x | x | 1% | -2% | -12% | -8%
COc1ccc(NC(=O)/C(C#N)=C/c2ccc[nH]2)c(OC)c1 | x | x | 14% | -2% | u | 3.2µM*
CCOC(=O)c1ccccc1-c1cn2cc(Cl)ccc2n1 | 6% | 0% | 10% | 15µM* | 8% | -2%
O=C(CCN1C(=O)/C(=C/c2ccccc2)SC1=S)Nc1ccccn1 | x | x | -2% | -12% | -4% | -1%
O=C(COC(=O)c1ccccc1Br)Nc1ccc(F)cc1 | 11% | -1% | u | 19µM* | 7% | -2%
O=C(Cn1nnc2ccccc21)N/N=C\C=C\c1ccccc1 | 27% | -1% | 0% | -13% | 2% | 3%
Cc1ccc(S(=O)(=O)c2nc(C)c3c(n2)CCC3)cc1 | 3% | -4% | 0% | -1% | -7% | 8%
O=C(/C=C/c1ccc([N+](=O)[O-])cc1)Nc1ncc([N+](=O)[O-])s1 | 0.5µM* | -11% | u | 0.12µM* | 0.79µM* | 0.05µM*
O=C(CCCN1C(=O)/C(=C\c2ccccc2)SC1=S)Nc1ccc(C(=O)O)cc1 | x | x | -2% | 17µM* | -4% | -6%
COC(=O)c1ccc(NC(=O)Nc2ccc3c(c2)nc(C)n3C)cc1 | x | -2% | 1% | u | u | u
CCOC(=O)Cc1csc(NC(=O)c2ccc(C)cc2)n1 | x | -8% | -4% | 11µM* | 14% | 14%
CC(C)NC(=O)NC(=O)CN1C(=O)NC2(CCc3ccccc3C2)C1=O (stereo not given) | x | x | 0% | 0% | -2% | -2%
Cn1c(N)c(C(=O)N/N=C/c2ccccc2)sc1=S | x | x | 4% | 0% | 3% | -1%
CCOc1ccc(-c2ncnn2-c2sc3c(c2C#N)CCCCC3)cc1 | -16% | x | x | u | x | x
C/C(=N\Nc1ccc(C(=O)O)cc1)c1ccc(-n2ccnc2)cc1 | 20µM* | 5% | u | 12µM* | 4µM* | 2.5µM*
O=C(c1cc(-c2cccnc2)nc2ccccc12)N1CCCc2ccccc21 | -7% | 1% | -5% | -19% | 1% | -4%
Cc1cc(C2=NNC(=NCc3ccccc3)SC2)c(C)n1-c1c(C)n(C)n(-c2ccccc2)c1=O | -1% | 1% | 3% | 5% | -1% | -1%
SMILES | SMN2 splice enh | Luc counter | ELG1 genotoxic | FLuc modulator | Rab9 prom act | NPC1 promoter act
COc1ccc(C(=O)NCCc2c[nH]c3ccccc23)cc1 | x | x | 9.2µM* | 9.5µM* | 1.6µM* | 2.8µM*
O=C(Nc1nc2ccccc2[nH]1)c1ccc(Cl)c(S(=O)(=O)N2CCCC2)c1 | -19% | -5% | 7% | 12µM* | 28% | u
Clc1cc(Cl)c2nc(N3CCOCC3)sc2c1 | u | -1% | u | 17µM* | u | 26%
Oc1ccc(-c2nccc(-c3ccc(Cl)cc3)n2)cc1 | 12% | -3% | u | 17µM* | 13% | 2%
CCOC(=O)CN(Cc1ccccc1)C(C(=O)NC1CCCCC1)c1ccc(OC)cc1 (stereo not given) | -7% | x | x | -2% | x | x
Cc1cc(NCc2ccccn2)ccc1Br | 2% | -6% | 13% | 15µM* | u | u
O=C(CSc1cn(CC(=O)N2CCCCCC2)c2ccccc12)Nc1ccccc1F | x | x | x | -16% | x | x
O=C(Nc1nc(-c2ccccc2)cs1)c1cccnc1 | 3% | -5% | 12% | u | 11% | 7%
Oc1ccc(-c2nccc(-c3cccs3)n2)cc1 | u | 1% | u | 8.5µM* | 22% | u
O=C(Nc1ccc(F)cc1F)Nc1ccccc1C(=O)NCCN1CCNC1=O | x | x | 0% | u | 1% | -8%
Cc1cccc(OCCCC(=O)Nc2ccc(Br)cc2)c1 | 14% | 2% | 1% | -1% | -5% | 2%
COc1ccc2nc(Nc3ccccc3)sc2c1 | 11µM* | -11% | 22% | 1.5µM* | 1.6µM* | 3.5µM*
O=C(COC(=O)/C=C/c1nc2ccccc2s1)Nc1cccc2ccccc12 | 14% | 0% | 1% | -4% | -1% | 2%
C/C(=N\OCc1nc2ccccc2c(=O)n1/N=C/c1cc([N+](=O)[O-])ccc1O)c1ccccc1 | x | x | 17% | 24µM* | 13% | 16%
COc1cc(Nc2ccc(S(=O)(=O)N3CCN(C)CC3)cc2[N+](=O)[O-])cc(OC)c1 | x | x | 3% | -1% | -6% | 1%
Cn1c(NC(=O)c2ccc(C(C)(C)C)cc2)cc(=O)n(C)c1=O | 8% | 3% | 9.2µM* | -10% | 17% | 14%
CC1N=C2c3ccccc3N=C(SCC(=O)NCc3ccc(Cl)cc3)N2C1=O (stereo not given) | x | x | x | 6% | x | x
CCOc1ccc(NCc2nc3ccccc3n2CCOc2ccc(C)cc2)cc1 | -42% | x | x | u | x | x
COCc1cc(C)nc(N/N=C/c2ccc(-c3ccc(Cl)cc3[N+](=O)[O-])o2)c1C#N | -3% | 0% | -1% | -10% | 4µM* | 0%
N#CCn1nnc(-c2ccc3c(c2)OCO3)n1 | x | x | u | u | 10% | 9%
O=C(/C=C/c1ccccc1)Nn1cnnc1 | 15% | -3% | 4% | u | 4% | 0%
O=C(N/N=C/C=N/NC(=O)c1ccco1)c1ccco1 | x | x | -12% | -15% | 1% | 0%
CCOC(=O)C1(Cc2cccc(Cl)c2)CCCN(C(=O)CCC(=O)N(C)C)C1 (stereo not given) | x | x | -2% | 1% | 2% | -5%
C/C(Cl)=C/CSc1nn2c(=O)c3ccccc3nc2s1 | 27% | -6% | u | 12µM* | u | u
CNC(=O)Nc1ccccc1F | -1% | 19% | -5% | -1% | -5% | 0%
Oc1ccc(-c2csc(Nc3ncccn3)n2)c(O)c1 | 11µM* | -2% | 7.3µM* | 3µM* | 1.1µM* | 3.2µM*
